# From PubChem BioAssay AID2233 (The Scripps Research Institute Molecular Screening Center, 2010)
# Some of the results follow. Active and inactive are the calls of the source.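 The calls were made as follows: active = mean inhibition across replicates above the hit cutoff set in the primary screen (cut at about 15% in these data); inactive = the rest.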
# Biological target: Acyl-protein thioesterase 1 (Homo sapiens) (UniProt O75608)
# Assay: LYPLA1 inhibitors, retest, confirmation, counter-screen for PME1 inhibitor project, biochemical, fluorescence polarization, FP-Rh probe ABPP (AID 2233);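 also: loss of FP-Rh probe labeling of LYPLA1 seen as lower polarization; 0% = LYPLA1 with DMSO and 100% = wells lacking LYPLA1 enzyme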
# Settings: recombinant LYPLA1, FP-Rh probe fluorescence polarization; at 5.9 µM; active compounds read high
# Sequence of Acyl-protein thioesterase 1 (Homo sapiens) (O75608 whole entry, looked up): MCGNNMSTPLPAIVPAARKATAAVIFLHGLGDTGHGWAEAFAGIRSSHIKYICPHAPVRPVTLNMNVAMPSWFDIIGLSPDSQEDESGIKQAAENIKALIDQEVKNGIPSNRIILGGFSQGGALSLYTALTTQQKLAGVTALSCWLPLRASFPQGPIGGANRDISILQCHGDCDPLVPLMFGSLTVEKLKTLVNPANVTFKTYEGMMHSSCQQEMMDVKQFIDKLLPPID
row,SMILES,inhibition
1,CCN1C(=O)/C(=C2/Sc3ccccc3N2CCCS(=O)(=O)O)SC1=S,9.65% (inactive)
2,O=C(CCn1c(SCC(=O)c2ccccc2)nc2ccccc2c1=O)NCc1ccc(F)cc1,-4.57% (inactive)
3,C=CCNC(=O)c1sc(SC)cc1-c1ccc(Cl)cc1,23.5% (active)
4,Cc1ccc(N2CCN(C3=NC(=O)/C(=C\c4cccs4)S3)CC2)cc1,37% (active)
5,COc1ccc(N2CC(C(=O)NCCN3C(=O)S/C(=C\c4cccnc4)C3=O)CC2=O)c(OC)c1 (stereo not drawn),1.04% (inactive)
6,O=C(CN1CCN(c2cccc(Cl)c2)CC1)Nc1ccc(S(=O)(=O)N2CCOCC2)cc1,23.3% (active)
7,O=c1[nH]n(-c2cccc(Cl)c2)c2ncccc12,2.75% (inactive)
8,CCCCn1c(N)c(N(CCC(C)C)C(=O)CC2OC(=O)c3ccccc32)c(=O)[nH]c1=O (stereo not drawn),0.51% (inactive)
